High-throughput results: PubChem BioAssay, Broad Institute
ARNT TACC3 PPI – disrupts binding between human ARNT and TACC3. Q9Y6A5. AlphaScreen His-ARNT PAS-B/GST-TACC3 binding, luminescence; TACC3 fragment carries E629A point mutation. inhibition, % at 9.99 µM. hit rate 0.66% among 390,000;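 active means mean inhibition of replicates at least 50% and at least half of replicates each reaching 50%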;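 further: 0% = complete ARNT plus TACC3 wells and 100% = ARNT alone without TACC3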
Ecoli rRNA inh – selective bacterial rRNA inhibition in E. coli; GFP signal change (wild-type ribosome), % (no concentration beside the values); hit rate 1.6% among 350,000; AID 720706; E. coli WT GFP vs humanized-ribosome RFP mutants, fluorescence, 24 h; active compounds read low; DMSO median 0, no signal -100;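 active means significant combined selectivity score with lowered wild-type GFP, culture density cut under 30%, mutant RFP and density less affected; inactive means any of these conditions unmet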
ERAP1 HTS inh – inhibitors of human ERAP1 aminopeptidase; inhibition, % at 10.7 µM; recombinant ERAP1, Leu-AMC fluorescence, 60 min; hit rate 0.15% among 340,000;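 active means mean replicate inhibition of at least 30%, or all replicates individually reaching that 30% level; inactive means mean below 30% and not every replicate reaching it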;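 further: 0% = neutral control wells and 100% = L-leucinethiol positive control wells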
Target sequence (Q9NZ08 whole entry, looked up): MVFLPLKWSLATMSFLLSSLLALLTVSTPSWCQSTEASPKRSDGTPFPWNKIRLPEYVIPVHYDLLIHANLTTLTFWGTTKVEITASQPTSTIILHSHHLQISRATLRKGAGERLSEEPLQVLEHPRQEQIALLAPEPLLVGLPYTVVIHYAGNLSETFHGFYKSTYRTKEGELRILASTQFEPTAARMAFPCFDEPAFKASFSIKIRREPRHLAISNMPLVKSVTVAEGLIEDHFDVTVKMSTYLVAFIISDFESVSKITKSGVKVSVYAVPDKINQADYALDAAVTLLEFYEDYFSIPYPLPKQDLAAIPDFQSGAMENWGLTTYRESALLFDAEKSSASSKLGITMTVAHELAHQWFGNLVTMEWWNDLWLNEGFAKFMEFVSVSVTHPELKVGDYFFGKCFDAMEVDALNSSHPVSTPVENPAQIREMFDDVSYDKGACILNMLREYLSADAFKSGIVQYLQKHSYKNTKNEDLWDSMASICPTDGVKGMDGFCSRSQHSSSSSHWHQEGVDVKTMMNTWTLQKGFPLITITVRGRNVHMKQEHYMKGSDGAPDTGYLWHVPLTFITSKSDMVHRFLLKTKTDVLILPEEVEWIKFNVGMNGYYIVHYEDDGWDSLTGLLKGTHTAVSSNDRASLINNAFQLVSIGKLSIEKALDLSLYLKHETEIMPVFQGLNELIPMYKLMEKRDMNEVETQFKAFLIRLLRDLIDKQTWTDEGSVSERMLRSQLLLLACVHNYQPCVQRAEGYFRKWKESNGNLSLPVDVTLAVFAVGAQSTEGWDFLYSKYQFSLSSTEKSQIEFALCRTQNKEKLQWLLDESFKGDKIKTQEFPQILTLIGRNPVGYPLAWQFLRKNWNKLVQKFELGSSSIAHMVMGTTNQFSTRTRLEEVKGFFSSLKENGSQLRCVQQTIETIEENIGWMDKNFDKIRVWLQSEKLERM
PvdQ inh – blocks Pseudomonas aeruginosa PvdQ acylase activity | purified PvdQ acylase, fluorescence plate reader | inhibition, % at 10 µM | hit rate 0.063% among 340,000 | AID 488965; in the data active means inhibition above about 30%, passing the limit was not always enough;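 further: 0% = vehicle neutral wells and 100% = reference inhibitor wells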
F508del corr – CFTR F508del correction in bronchial cells | CFBE cells, YFP halide quenching; stimulated with forskolin plus potentiator P3; % fluorescence drop versus neutral controls | hit rate 0.36% among 350,000 | activity (quench increase), % at 7.58 µM | AID 720511;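 active means mean added fluorescence quench of at least 8% versus neutral control, with both replicates also reaching 8%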;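 further: cells transiently co-express mutant CFTR-F508del with the halide-sensitive YFP; corrector assay measuring rescue of mutant channel to the surface after 24 h compound exposure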
Starred values were filed as active, the others as inactive; · = not tested or not shown. This is a sample that favours compounds with a hit; in the whole collection about 2.1% have one here.

SMILES	ARNT TACC3 PPI	Ecoli rRNA inh	ERAP1 HTS inh	PvdQ inh	F508del corr
CCCNC(=O)N1CC2(C1)CN(C(=O)c1cccnc1)[C@@H](CO)c1[nH]c3cc(OC)ccc3c12	·	0	-2	·	-1
Oc1ccc(-c2csc(Nc3ncccn3)n2)cc1O	2	-30*	0	8	3
COc1cc(C=C2C(=O)C=CC2=O)ccc1O	·	11	53*	·	-3
CN1C(=O)c2cc(NC(=O)c3ccccc3Cl)ccc2OC[C@@H]2O[C@H](CC(=O)NCC(F)(F)F)CC[C@H]21	-6	2	3	·	·
Cc1cc(C)c2sc(C)[n+](CCCS(=O)(=O)[O-])c2c1	11	15	97*	-6	1
FC(F)(F)c1ccc(/C=N/N2CCN(Cc3cccc4ccccc34)CC2)cc1	9	·	·	6	·
COc1ccc(OC)c(Nc2cc(C)nc3ccc(C)cc23)c1	5	2	1	-11	12*
Cc1ccc(S(=O)(=O)NCCCNS(=O)(=O)c2ccc(C)cc2)cc1	·	-4	1	-15	20*
CC(C)C#Cc1cnc2c(c1)C(=O)N([C@H](C)CO)C[C@H](C)[C@@H](CN(C)C(=O)CC1CC1)O2	-6	3	-6	·	-2
COc1cc([N+](=O)[O-])cc(/C=N/NC(=O)c2cc(-c3ccccc3)nc3ccccc23)c1O	29	4	-1	7	5
Cc1ccc(NC(=O)c2cccc(N3C(=O)C4C5CCC(C5)C4C3=O)c2)c(C)c1 (stereo not given)	-3	·	·	-1	·
O=C(Nc1ccccc1)Nc1nc(-c2ccccc2)cs1	8	5	-3	-15	-3
COc1ccc(CNc2ncnc3cc(OC)c(OC)cc23)cc1	0	·	·	-13	·
C=CCN1C(=O)[C@]2(O[C@H](CCO)[C@@H]([Si](C)(C)c3ccc(OC)cc3)[C@@H]2C)c2cc(N3CCCCC3=O)ccc21	-5	·	3	·	3
CCOC(=O)c1ccc2c(c1)nc(SCC(=O)N1CCOCC1)n2CC	8	-39*	2	-4	3
O=C1CNC(=S)N1CCCn1ccnc1	60*	4	·	-8	-3
Cc1ccc(S(=O)(=O)NCc2ccccc2)cc1C(=O)N1CC(C)CC(C)C1 (stereo not given)	-13	-7	-2	-6	8.3*
O=C(NCc1ccc(S(=O)(=O)Nc2ccccc2Cl)s1)c1ccccc1	0	-32*	2	-14	1
COc1cc2c(cc1OC)C(c1cccs1)N(C(=O)c1cccnc1)CC2 (stereo not given)	-30	-11	0	-20	9.9*
CCOc1ccc(C(=O)NC2CC(C)(C)NC(C)(C)C2)cc1	-1	-3	0	-19	-1
O=C(c1cc(COc2ccc(F)cc2Cl)on1)N1CCC(c2ccncc2)CC1	8	-40	-2	-13	1
COc1ccc(CSc2nnc(C)n2N)cc1Br	-2	·	·	14	·
N#Cc1nc(-c2ccco2)oc1NCc1ccco1	-20	·	·	-10	·
COc1ccc(NC(=O)C(=O)NCC2CCCN2S(=O)(=O)c2cccs2)cc1 (stereo not given)	-2	8	2	-7	17*
Nc1nc(N)nc(-c2ccccn2)n1	64*	·	·	-16	·
SMILES	ARNT TACC3 PPI	Ecoli rRNA inh	ERAP1 HTS inh	PvdQ inh	F508del corr
CC(C)c1cccc(-c2csc(C(O)c3ccco3)n2)c1 (stereo not given)	·	-4	-1	·	8.9*
CN(C)c1cccc(C(=O)NNC(=S)NC2CC3CCC2C3)c1 (stereo not given)	7	-24*	8	-7	0
O=C(C[C@@H]1CC[C@@H]2[C@H](COC[C@H](O)CN2Cc2ccc(F)cc2)O1)N1CCc2ccccc2C1	9	3	2	·	2
CCC(=O)N1CC[C@@H]2[C@H](CO)Nc3ccc(-c4ccc(C(=O)N(C)C)cc4)cc3[C@@H]21	6	-5	2	·	0
Cn1nc(-c2ccccc2)cc1NC(=O)Nc1ccc(F)cc1	11	-40*	6	-22	0
CN(C)N1C(=O)CC(N2CCCCC2)C1=O (stereo not given)	4	-31*	4	7	2
